Results as given in PubChem BioAssay (Tox21).
Values joined by “and” are separate entries in the source; they are usually repeats but may differ in a detail not shown here. Equal values may be shown once. Results filed as inconclusive are left out. Active and inactive are the calls of the source. Unless noted, calls come from the whole dose curve; as a rule, active = well fitted curve in the direction sought with a large enough effect in the repeat runs; inconclusive = weak or mixed curves; inactive = no such curve, though single readings can be large; an effect the other way counts as inactive or inconclusive.

Key:
[1] = qHTS assay to identify aromatase inhibitors - cell viability counter screen (AID 743084);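 note: cells stimulated with testosterone during compound exposure; nearly all actives have a fitted effect of over 55% in size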
[2] = target: Aryl hydrocarbon receptor (Homo sapiens) (UniProt P35869); assay: qHTS assay to identify small molecule that activate the aryl hydrocarbon receptor (AhR) signaling pathway (AID 743085); note: nearly all actives have a fitted effect of over 15% in size; note: potency is the fitted concentration of half-maximal effect;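 for activation: HG2L7.5c1 human HepG2 liver cells with stably integrated DRE-driven firefly reporter; series mostly up to about 70 µM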
Chain of Aryl hydrocarbon receptor (Homo sapiens) (P35869 whole entry, looked up): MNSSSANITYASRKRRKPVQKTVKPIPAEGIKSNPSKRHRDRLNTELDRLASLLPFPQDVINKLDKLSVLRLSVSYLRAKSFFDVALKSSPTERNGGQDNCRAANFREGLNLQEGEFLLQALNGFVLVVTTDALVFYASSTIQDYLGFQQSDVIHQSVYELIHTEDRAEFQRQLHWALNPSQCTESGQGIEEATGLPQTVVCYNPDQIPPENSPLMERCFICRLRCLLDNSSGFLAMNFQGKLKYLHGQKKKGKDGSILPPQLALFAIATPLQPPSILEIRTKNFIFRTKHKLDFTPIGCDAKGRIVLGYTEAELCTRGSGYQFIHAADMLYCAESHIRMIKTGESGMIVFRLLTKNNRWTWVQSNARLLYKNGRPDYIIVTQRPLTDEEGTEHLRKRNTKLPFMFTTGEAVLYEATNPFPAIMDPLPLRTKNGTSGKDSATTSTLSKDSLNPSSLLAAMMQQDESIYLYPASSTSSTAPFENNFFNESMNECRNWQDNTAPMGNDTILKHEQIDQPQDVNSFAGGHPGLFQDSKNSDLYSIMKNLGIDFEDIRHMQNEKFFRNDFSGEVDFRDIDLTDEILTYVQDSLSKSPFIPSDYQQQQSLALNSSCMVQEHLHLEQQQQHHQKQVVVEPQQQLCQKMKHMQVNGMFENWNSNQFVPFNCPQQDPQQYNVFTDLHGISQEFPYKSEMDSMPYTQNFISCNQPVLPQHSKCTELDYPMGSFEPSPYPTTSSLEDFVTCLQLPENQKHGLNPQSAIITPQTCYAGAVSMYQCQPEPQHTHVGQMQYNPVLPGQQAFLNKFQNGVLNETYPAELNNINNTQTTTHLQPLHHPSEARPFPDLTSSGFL
Method in brief: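 Compounds were tested in HepG2 hepatocellular carcinoma cells harbouring a stably integrated luciferase gene under control of 20 DREs. Increased reporter signal after 24 h treatment at 37C was taken as AhR activation.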

[3] = qHTS assay to identify small molecule that activate the aryl hydrocarbon receptor (AhR) signaling pathway - cell viability counter screen (AID 743086);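 note: HepG2 liver cells carrying the AhR DRE luciferase reporter; series mostly up to about 70 µM; nearly all actives have a fitted effect of over 45% in size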
Method in brief: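 HepG2-AhR-luc (HG2L7.5c1) cells, 4000/well, treated 24 h at 37 C with compound; viability measured as CellTiter-Fluor fluorescence after 30 min in the same wells as the luciferase read.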

[4] = target: Peroxisome proliferator-activated receptor gamma (Homo sapiens) (UniProt P37231); assay: qHTS assay to identify small molecule agonists of the peroxisome proliferator-activated receptor gamma (PPARg) signaling pathway (AID 743094; active = well fitted activation curve with a large enough effect in the signal ratio in the repeat runs, not every such curve was filed as active; the % refers to the signal ratio)
Chain of Peroxisome proliferator-activated receptor gamma (Homo sapiens) (P37231 whole entry, looked up): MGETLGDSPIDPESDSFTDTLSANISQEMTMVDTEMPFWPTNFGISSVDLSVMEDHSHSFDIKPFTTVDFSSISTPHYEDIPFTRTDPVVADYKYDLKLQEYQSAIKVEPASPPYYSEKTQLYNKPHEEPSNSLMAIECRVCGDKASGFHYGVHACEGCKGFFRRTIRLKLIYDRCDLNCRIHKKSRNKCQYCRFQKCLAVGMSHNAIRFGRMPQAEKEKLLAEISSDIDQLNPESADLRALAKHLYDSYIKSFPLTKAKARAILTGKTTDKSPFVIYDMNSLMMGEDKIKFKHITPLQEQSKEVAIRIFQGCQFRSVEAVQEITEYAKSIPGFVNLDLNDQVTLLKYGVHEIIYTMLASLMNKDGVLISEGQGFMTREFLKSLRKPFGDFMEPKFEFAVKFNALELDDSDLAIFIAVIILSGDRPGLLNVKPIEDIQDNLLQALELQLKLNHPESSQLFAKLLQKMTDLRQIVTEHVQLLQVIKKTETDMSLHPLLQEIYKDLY
Method in brief: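 HEK293H PPARg-bla cells, 5 h settle at 37C/5% CO2; compound (DMSO) 17 h, 37C; B/G FRET substrate 1 h RT; fluorescence intensity read-out. qHTS format.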

[5] = qHTS assay to identify small molecule antagonists of the peroxisome proliferator-activated receptor gamma (PPARg) signaling pathway - cell viability counter screen (AID 743194); details: Potency: co-treated with 50 nM rosiglitazone unless noted; note: nearly all actives have a fitted effect of over 55% in size
Method in brief: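 Cytotoxicity counter screen in PPARg-bla HEK293H cells, same wells as reporter assay. Compounds plus 50 nM rosiglitazone (final) for 17 h at 37 C, then viability read by CellTiter-Glo luminescence.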

[6] = qHTS assay for small molecule agonists of the antioxidant response element (ARE) signaling pathway (AID 743202; active = well fitted activation curve with a large enough effect in the signal ratio in the repeat runs, not every such curve was filed as active; the % refers to the signal ratio)
Method in brief: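 HepG2 ARE-bla cells; 16 h treatment at 37 C; FRET-based beta-lactamase fluorescence read after 2 h substrate incubation at room temperature.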

[7] = qHTS assay for small molecule agonists of the antioxidant response element (ARE) signaling pathway - cell viability counter screen (AID 743203; calls by dose curve; note: nearly all actives have a fitted effect of over 55% in size)
Method in brief: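 Luminescence read-out (CellTiter-Glo, 30 min at room temperature) measured cell viability in the same wells as the ARE beta-lactamase reporter. HepG2 ARE-bla cells were treated with compounds for 16 hrs at 37C/5% CO2.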

[8] = qHTS assay for small molecule activators of the heat shock response signaling pathway - cell viability counter screen (AID 743209); note: nearly all actives have a fitted effect of over 50% in size
Method in brief: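 HSE-bla HeLa; 1500 cells/well; overnight 37 C, 5% CO2; compound 5 h 37 C; LiveBLAzer B/G substrate 2.5 h RT; CellTiter-Glo 30 min RT; luminescence.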

[9] = qHTS assay for small molecule activators of the heat shock response signaling pathway (AID 743210; active = well fitted activation curve with a large enough effect in the signal ratio in the repeat runs, with a control signal flat, not every such curve was filed as active; the % refers to the signal ratio;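 note: HeLa cells with beta-lactamase reporter driven by heat shock elements; series mostly up to about 63 µM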)
Method in brief: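 Following overnight attachment, HSE-bla HeLa cells received test compounds for 5 h at 37 C; beta-lactamase activity was then detected via FRET substrate fluorescence.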

[10] = qHTS assay to identify small molecule agonists of the peroxisome proliferator-activated receptor delta (PPARd) signaling pathway - cell viability counter screen (AID 743211); note: nearly all actives have a fitted effect of over 55% in size
Method in brief: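 Counter screen for cytotoxicity run in parallel with the PPARd reporter screen. Beta-lactamase reporter HEK293H cells exposed to compounds 17 h; ATP-based CellTiter-Glo luminescence quantified viability.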

[11] = target: Peroxisome proliferator-activated receptor delta (Homo sapiens) (UniProt Q03181); assay: qHTS assay to identify small molecule agonists of the peroxisome proliferator-activated receptor delta (PPARd) signaling pathway (AID 743212; calls by dose curve)
Chain of Peroxisome proliferator-activated receptor delta (Homo sapiens) (Q03181 whole entry, looked up): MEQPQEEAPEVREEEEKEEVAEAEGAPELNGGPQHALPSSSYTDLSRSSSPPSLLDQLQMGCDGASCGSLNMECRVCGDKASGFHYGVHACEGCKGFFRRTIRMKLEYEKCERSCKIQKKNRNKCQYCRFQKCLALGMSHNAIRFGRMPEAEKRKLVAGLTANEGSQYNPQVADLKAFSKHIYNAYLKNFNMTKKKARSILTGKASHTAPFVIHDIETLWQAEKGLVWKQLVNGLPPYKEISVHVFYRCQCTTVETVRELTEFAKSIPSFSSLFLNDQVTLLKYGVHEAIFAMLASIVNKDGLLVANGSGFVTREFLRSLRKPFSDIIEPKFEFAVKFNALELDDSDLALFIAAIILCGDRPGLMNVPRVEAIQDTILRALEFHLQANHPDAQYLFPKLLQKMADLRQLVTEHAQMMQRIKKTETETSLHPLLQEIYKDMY
Method in brief: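 Tox21 library screened in GeneBLAzer PPARd UAS-bla HEK293H cells. After compound treatment at 37 C, a FRET-based beta-lactamase substrate was applied for 2 h and fluorescence recorded.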

[12] = qHTS assay to identify small molecule antagonists of the peroxisome proliferator-activated receptor delta (PPARd) signaling pathway - cell viability counter screen (AID 743213); note: nearly all actives have a fitted effect of over 50% in size
Method in brief: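 PPARd-bla HEK293H cells (3000/well) got compound plus 300 nM L165041 agonist for 17 h at 37 C. Viability in the same wells came from CellTiter-Glo luminescence after 30 min at room temperature.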

[13] = target: Peroxisome proliferator-activated receptor delta (Homo sapiens) (UniProt Q03181); assay: qHTS assay to identify small molecule antagonists of the peroxisome proliferator-activated receptor delta (PPARd) signaling pathway (AID 743215; active = well fitted inhibition curve with a large enough effect in the signal ratio in the repeat runs, not every such curve was filed as active; the % refers to the signal ratio;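 note: cells stimulated with agonist L165041 at 300 nM final during compound exposure; series mostly up to about 62 µM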)
Method in brief: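 HEK293H GeneBLAzer PPARd UAS-bla reporter cells; cpd + L165041 300 nM final, 17 h 37 C; LiveBLAzer B/G FRET substrate 2 h RT; fluorescence intensity read-out. Antagonist mode.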

[14] = qHTS assay to identify small molecule agonists of the farnesoid-X-receptor (FXR) signaling pathway - cell viability counter screen (AID 743218); note: nearly all actives have a fitted effect of over 45% in size
Method in brief: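 Luminescence from CellTiter-Glo, read after 30 min at RT, reports viability of GeneBLAzer FXR-UAS-bla HEK 293T cells treated 16 h with compounds in the wells used for the beta-lactamase reporter.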

[15] = qHTS assay to identify small molecule antagonists of the farnesoid-X-receptor (FXR) signaling pathway - cell viability counter screen (AID 743221; active = well fitted cell-killing curve with a large enough effect in the repeat runs, not every such curve was filed as active; note: nearly all actives have a fitted effect of over 50% in size)
Method in brief: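 Multiplexed counter screen: viability of FXR-bla HEK 293T cells under agonist stimulation by chenodeoxycholic acid (50 uM, final) and test compound for 16 h at 37 C, measured by CellTiter-Glo luminescence in the reporter wells.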

[16] = target: Vitamin D3 receptor (Homo sapiens) (UniProt P11473); assay: qHTS assay to identify small molecule agonists of the vitamin D receptor (VDR) signaling pathway (AID 743222; calls by dose curve)
Chain of Vitamin D3 receptor (Homo sapiens) (P11473 whole entry, looked up): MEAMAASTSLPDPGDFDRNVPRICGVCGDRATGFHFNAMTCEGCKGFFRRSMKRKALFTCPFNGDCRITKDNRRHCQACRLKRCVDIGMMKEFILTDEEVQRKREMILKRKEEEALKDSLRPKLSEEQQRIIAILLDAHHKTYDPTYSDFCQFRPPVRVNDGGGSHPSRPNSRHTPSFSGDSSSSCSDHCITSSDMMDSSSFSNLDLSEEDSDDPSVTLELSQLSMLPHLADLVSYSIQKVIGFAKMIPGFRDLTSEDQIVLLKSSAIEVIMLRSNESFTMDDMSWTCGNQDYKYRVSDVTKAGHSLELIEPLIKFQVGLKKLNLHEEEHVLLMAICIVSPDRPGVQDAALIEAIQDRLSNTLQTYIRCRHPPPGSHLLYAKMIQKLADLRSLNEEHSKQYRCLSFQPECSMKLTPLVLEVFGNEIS
Method in brief: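 Beta-lactamase reporter readout (LiveBLAzer B/G FRET, 2 h RT) in VDR-bla cells after 16 h compound treatment at 37C, 5% CO2; cells pre-incubated 4 h before pin transfer of DMSO solutions.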

[17] = target: Vitamin D3 receptor (Homo sapiens) (UniProt P11473); assay: qHTS assay to identify small molecule antagonists of the vitamin D receptor (VDR) signaling pathway (AID 743223; active = well fitted inhibition curve with a large enough effect in the signal ratio in the repeat runs, not every such curve was filed as active; the % refers to the signal ratio)
Method in brief: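 Cells carrying a VDR-driven beta-lactamase reporter (VDR-bla) were co-treated with compound and 3 nM final 1alpha,25-dihydroxyvitamin D3 for 16 h at 37C; reporter activity was measured as FRET substrate fluorescence after 2 h at room temperature.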

[18] = target: Peroxisome proliferator-activated receptor gamma (Homo sapiens) (UniProt P37231); assay: qHTS assay to identify small molecule antagonists of the peroxisome proliferator-activated receptor gamma (PPARg) signaling pathway (AID 743191; calls by dose curve; note: nearly all actives have a fitted effect of over 30% in size; note: potency is the fitted concentration of half-maximal effect)
Method in brief: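 GeneBLAzer PPARg UAS-bla HEK293H cells, 5 h post-plating, exposed to compounds 17 h at 37C. LiveBLAzer B/G FRET substrate added for 1 h at room temperature; beta-lactamase reporter read by fluorescence intensity.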

[19] = target: Bile acid receptor (Homo sapiens) (UniProt Q96RI1); assay: qHTS assay to identify small molecule antagonists of the farnesoid-X-receptor (FXR) signaling pathway (AID 743217; active = well fitted inhibition curve with a large enough effect in the signal ratio in the repeat runs, not every such curve was filed as active; the % refers to the signal ratio)
Chain of Bile acid receptor (Homo sapiens) (Q96RI1 whole entry, looked up): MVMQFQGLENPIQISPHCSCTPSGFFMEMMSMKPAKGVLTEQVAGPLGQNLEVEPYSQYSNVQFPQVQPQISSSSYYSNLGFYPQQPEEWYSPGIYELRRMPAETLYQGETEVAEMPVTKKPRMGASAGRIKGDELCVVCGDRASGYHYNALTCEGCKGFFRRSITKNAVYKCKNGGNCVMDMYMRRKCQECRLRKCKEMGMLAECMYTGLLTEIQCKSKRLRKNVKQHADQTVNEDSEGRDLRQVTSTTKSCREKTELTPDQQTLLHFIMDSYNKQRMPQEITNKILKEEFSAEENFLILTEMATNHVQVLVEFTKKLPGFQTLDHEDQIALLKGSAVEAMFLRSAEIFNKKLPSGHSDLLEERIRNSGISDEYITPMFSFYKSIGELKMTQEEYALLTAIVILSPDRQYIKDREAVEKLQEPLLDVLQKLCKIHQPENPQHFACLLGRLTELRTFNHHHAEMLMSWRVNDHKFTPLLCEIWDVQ
Method in brief: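 Read-out: beta-lactamase FRET fluorescence (LiveBLAzer B/G substrate, 2 h, room temperature) in GeneBLAzer FXR-UAS-bla HEK 293T cells. Compounds were co-dosed with 50 uM chenodeoxycholic acid (final) and incubated 16 h at 37 °C.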

[20] = target: Bile acid receptor (Homo sapiens) (UniProt Q96RI1); assay: qHTS assay to identify small molecule agonists of the farnesoid-X-receptor (FXR) signaling pathway (AID 743220; active = well fitted activation curve with a large enough effect in the signal ratio in the repeat runs, not every such curve was filed as active; the % refers to the signal ratio)
Method in brief: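 FXR-UAS-bla HEK 293T cells carrying a UAS-driven beta-lactamase reporter were plated for 5 h at 37C/5% CO2, then exposed to DMSO-dissolved Tox21 10K compounds for 16 h at 37C. A LiveBLAzer B/G FRET substrate was loaded for 2 h at room temperature before fluorescence reading.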

Measured: Potency

OCC(O)CS (configuration not stated)
inactive: [1] | [2] | [3] | [4] | [5] | [6] | [7] | [8] | [9] | [10] | [11] | [12] | [13] | [14] | [15] | [16] | [17]

COCN(COC)c1nc(N(COC)COC)nc(N(COC)COC)n1
inactive: [1] | [2] | [3] | [4] | [18] | [5] | [7] | [8] | [9] | [10] | [11] | [12] | [13] | [19] | [14] | [20] | [15] | [16] | [17]

Cc1nnc(NS(=O)(=O)c2ccc(N)cc2)s1
inactive: [1] | [2] | [3] | [4] | [18] | [5] | [7] | [10] | [11] | [12] | [13] | [14] | [15] | [16]

C[n+]1ccn(CCO)c1
inactive: [1] | [2] | [3] | [4] | [5] | [7] | [8] | [10] | [14] | [15] | [16] | [17]

COC(=O)CCCCC(=O)OC
inactive: [1] | [2] | [3] | [4] | [18] | [5] | [7] | [10] | [11] | [12] | [13] | [19] | [14] | [20] | [15] | [16] | [17]

CCCCCCCCCCCCCC(=O)O
inactive: [1] | [2] | [3] | [4] | [5] | [6] | [7] | [8] | [10] | [19] | [14] | [20] | [15] | [16] | [17]

CC/C=C(\C(=O)N[C@@H]1C(=O)N2C(C(=O)OCOC(=O)C(C)(C)C)=C(COC(N)=O)CS[C@H]12)c1csc(N)n1
inactive: [1] | [2] | [3] | [4] | [18] | [5] | [7] | [8] | [9] | [10] | [14] | [15] | [16] | [17]

Cc1ncc(CO)c(CO)c1O
inactive: [1] | [2] | [3] | [4] | [18] | [5] | [6] | [7] | [9] | [10] | [11] | [13] | [19] | [14] | [20] | [15] | [16] | [17]

COc1c(Cl)ccc(Cl)c1C(=O)O
inactive: [1] | [2] | [3] | [4] | [5] | [6] | [7] | [10] | [11] | [12] | [13] | [14] | [15] | [16] | [17]

COc1cc(NC(=O)CC(C)=O)c(OC)cc1Cl
inactive: [1] | [3] | [4] | [5] | [7] | [8] | [10] | [11] | [12] | [14] | [15]
active: [2] 24.4 µM and 686 nM | [18] 19.5 µM

CCCCCNCCCCC
inactive: [1] | [2] | [3] | [4] | [5] | [6] | [7] | [8] | [9] | [10] | [11] | [12] | [13] | [14] | [15] | [16] | [17]

Oc1ccc(Cc2ccccc2O)cc1
inactive: [1] | [2] | [3] | [4] | [7] | [8] | [11] | [12] | [13] | [19] | [14] | [20] | [15] | [16] | [17]

O=C(c1ccccc1)c1ccc(O)c(O)c1O
inactive: [1] | [2] | [3] | [4] | [5] | [7] | [10] | [11] | [12] | [14] | [15] | [16] | [17]

CCOC(=O)c1ccc(O)cc1
inactive: [1] | [2] | [3] | [5] | [6] | [7] | [8] | [9] | [10] | [11] | [12] | [13] | [19] | [14] | [20] | [15] | [16] | [17]

CC(=O)Nc1ccc(CC(=O)O)cc1
inactive: [1] | [2] | [3] | [18] | [5] | [6] | [7] | [8] | [9] | [10] | [12] | [14] | [15]

CN1CCCC1=O
inactive: [1] | [2] | [3] | [4] | [18] | [5] | [7] | [8] | [9] | [10] | [12] | [14] | [15] | [16] | [17]

CCc1cccc(O)c1
inactive: [1] | [2] | [3] | [18] | [5] | [7] | [8] | [9] | [10] | [11] | [12] | [13] | [19] | [14] | [20] | [15] | [16] | [17]

COc1ccc(N)c(OC)c1
inactive: [1] | [2] | [3] | [4] | [5] | [6] | [7] | [8] | [10] | [11] | [14] | [15] | [16] | [17]
